Source: PubChem (National Center for Advancing Translational Sciences (NCATS))
BAZ2B block: blocks human BAZ2B; Q9UIF8; AlphaScreen BAZ2B-H3K14Ac peptide displacement; Potency, µM (highest dose often 114 µM), usual class: inhibitors; 4.4% of 360,000 active; AID 504333; note: nearly all actives have a fitted effect of over 60% in size
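Inhibition is scored as reduced AlphaScreen emission. The BAZ2B/b-H3(5-23)K14Ac complex (50 nM each) in PBS pH 7.4, 0.01% Tween-20 meets compound (up to 110 uM) for 30 min at RT before bead addition.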
L3MBTL1 block: blocks human L3MBTL1; 0.66% of 230,000 active; Q9Y468; Potency, µM (top dose mostly 57.1 µM), most hits filed as inhibitors; AlphaScreen L3MBTL1–H3K9me1 peptide binding; note: nearly all actives have a fitted effect of over 60% in size
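L3MBTL1 50 nM + b-AHA-H3(1-15)K9me1 75 nM, 30 min RT; compound added, 30 min RT; streptavidin donor/Ni-chelate acceptor beads 10 ug/mL each final, 30 min RT dark; AlphaScreen read.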
JMJD2A Tudor: inhibitors of human JMJD2A Tudor domain. AlphaScreen JMJD2A-Tudor / H3K4me3 peptide binding. AID 504339. Potency, µM (series often up to 114 µM), actives largely listed as inhibitors. 4.4% of 390,000 active. O75164; note: nearly all actives have a fitted effect of over 50% in size
G9a inh: blocks human histone lysine methyltransferase G9a | Q96KQ7 | G9a H3K9 monomethylation, AlphaScreen, 2 h | Potency, µM (series often up to 102 µM), usual class: inhibitors | 8.8% of 350,000 active; note: nearly all actives have a fitted effect of over 75% in size
Target sequence (Q96KQ7 913-1193 limits assumed): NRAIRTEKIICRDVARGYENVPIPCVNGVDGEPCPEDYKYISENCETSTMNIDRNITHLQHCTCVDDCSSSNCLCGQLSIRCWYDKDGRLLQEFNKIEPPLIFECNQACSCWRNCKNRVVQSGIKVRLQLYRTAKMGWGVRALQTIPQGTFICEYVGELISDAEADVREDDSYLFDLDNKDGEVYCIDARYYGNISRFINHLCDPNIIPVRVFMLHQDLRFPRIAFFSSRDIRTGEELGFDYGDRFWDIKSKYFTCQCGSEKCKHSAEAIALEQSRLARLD
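Compounds were preincubated with 20 nM G9a for 15 min, after which biotinylated H3K9 peptide (500 nM) and SAM (20 uM) started a 2 h room-temperature reaction. Monomethylated product was quantified by antibody-based AlphaScreen chemiluminescence.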
HP1b chromo inh: inhibitors of HP1-beta chromodomain binding to methylated histone tails; P83916; AlphaScreen HP1-beta / biotin-H3K9me3 peptide binding; Potency, µM (doses to about 114 µM), most hits filed as inhibitors; 0.56% of 390,000 active; AID 540317; note: nearly all actives have a fitted effect of over 70% in size
Target sequence (P83916 whole entry, looked up): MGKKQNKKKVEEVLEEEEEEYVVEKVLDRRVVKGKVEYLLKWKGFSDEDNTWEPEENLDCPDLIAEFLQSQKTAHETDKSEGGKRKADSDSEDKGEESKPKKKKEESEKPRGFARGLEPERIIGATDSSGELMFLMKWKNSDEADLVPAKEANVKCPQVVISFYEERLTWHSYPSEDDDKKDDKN
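Compound inhibition of the preformed complex between 50 nM HP1-beta and 50 nM biotinylated H3K9me3 peptide was read by AlphaScreen. Buffer was PBS pH 7.4 with 0.01% Tween-20. Incubations ran 30 min at room temperature, with 10 ug/mL donor/acceptor beads.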
Numbers stand for hits; [ ] = another dose, or the depositor's remark. Shown are actives, neighbours in structure and some others; about 11% of the full set was active somewhere. Calls come from the whole dose curve; as a rule, active = well fitted inhibition curve with a large enough effect; inconclusive = small, poorly fitted or top-dose-only effect; inactive = no such curve, though single readings can be large or run the other way.

Screening O=C(NS(=O)(=O)c1ccccc1Cl)c1ccc[nH]1 returned BAZ2B block inactive, L3MBTL1 block inactive and G9a inh 79.4µM.
`C#CCOCCOCCOCCNc1nc(N2CCN(C(=O)[C@H]([C@@H](C)CC)n3cc([C@@H](N)CC(C)C)nn3)CC2)nc(N2CCN(C(=O)[C@H](Cc3cc4ccccc4[nH]3)n3cc([C@@H](N)CC(C)C)nn3)CC2)n1` gave BAZ2B block 56µM and G9a inh inconclusive.
O=C1NC(c2ccccc2)=C(c2ccc3ccccc3n2)C(c2ccccc2)N1 (centres undefined) was read as BAZ2B block inactive, L3MBTL1 block inactive, JMJD2A Tudor inconclusive, G9a inh inactive and HP1b chromo inh inactive.
Clc1ccc(N2CCN(Cc3ccco3)CC2)cc1 was read as BAZ2B block 50µM, L3MBTL1 block inactive, JMJD2A Tudor 1.8µM, G9a inh 5µM and HP1b chromo inh inconclusive.
Cc1ccc2c(c1)NC(=O)C(CC(=O)NCCCN1CCc3ccccc3C1)O2 (centres undefined) was read as BAZ2B block inactive, JMJD2A Tudor inactive, G9a inh 50µM and HP1b chromo inh inactive.
Screening Cc1ccc(C)c2nc3sc(C(=O)O)cc3cc12 returned BAZ2B block inactive, L3MBTL1 block inconclusive, JMJD2A Tudor inactive, G9a inh 40µM and HP1b chromo inh inactive.
CN(C)Cc1c(O)ccc2c3c(c(=O)oc12)CCCCC3 was read as BAZ2B block inactive, JMJD2A Tudor inactive, G9a inh inactive[12.7 µM] and HP1b chromo inh inactive.
Screening CCCn1nc(C(=O)NNC(=O)c2cccc(C)c2)c2ccccc2c1=O returned L3MBTL1 block inactive, JMJD2A Tudor inactive and HP1b chromo inh inactive.
`COc1ccccc1OCC(=O)NNc1c2ccccc2nc2ccccc12` gave BAZ2B block inconclusive, L3MBTL1 block inactive, JMJD2A Tudor inconclusive, G9a inh 35µM and HP1b chromo inh inactive.
O=[N+]([O-])c1cc(C2Nc3cccc4cccc(c34)N2)ccc1Cl was read as BAZ2B block inconclusive, L3MBTL1 block inconclusive, JMJD2A Tudor inactive, G9a inh inconclusive and HP1b chromo inh inactive.
`CCCNC(=O)CSc1nc2ccccc2nc1Cc1ccc(Cl)cc1` gave BAZ2B block inactive, JMJD2A Tudor inactive, G9a inh inactive and HP1b chromo inh inactive.
`O=C(O)c1ccc2c(c1)C1C=CCC1C(c1cc3c(cc1Br)OCO3)N2` (centres undefined) gave BAZ2B block inactive, L3MBTL1 block inactive, JMJD2A Tudor inactive, G9a inh inactive and HP1b chromo inh inactive.
`Cc1nc2ccc(S(=O)(=O)N(CC(=O)Nc3cccc(C)c3C)Cc3ccccc3)cc2s1` gave BAZ2B block inactive, JMJD2A Tudor inactive, G9a inh inactive and HP1b chromo inh inactive.
`Cc1ccc(CN2C(=O)SC(Nc3ccc(Cl)cc3)C2=O)cc1` (centres undefined) gave BAZ2B block inactive, JMJD2A Tudor inactive, G9a inh inactive and HP1b chromo inh inactive.
For Cc1cc(C)n(CC(O)Cn2c3ccc(Br)cc3c3cc(Br)ccc32)c(=O)n1 (centres undefined) the results were BAZ2B block inactive, JMJD2A Tudor inactive, G9a inh 79µM and HP1b chromo inh inconclusive.
For CC(=C1C(=O)c2ccccc2C1=O)N1CCN(c2ccc(F)cc2)CC1 the results were BAZ2B block inactive, L3MBTL1 block inactive, JMJD2A Tudor inactive, G9a inh 50µM and HP1b chromo inh inactive.
`COc1ccc(CCNC(=S)Nc2ccc(OC)cc2)cc1` gave BAZ2B block inactive, L3MBTL1 block inactive, JMJD2A Tudor inactive, G9a inh inactive and HP1b chromo inh inactive.
O=C(CSc1ccccc1C(=O)N1CCN(c2ccc([N+](=O)[O-])cc2)CC1)N1CCCC1 was read as L3MBTL1 block inactive, JMJD2A Tudor inactive and HP1b chromo inh inactive.
Screening COc1cccc(/C=N/Nc2ncnc(Cl)c2N)c1O returned BAZ2B block 7.9µM, L3MBTL1 block 20µM, JMJD2A Tudor inactive, G9a inh inactive and HP1b chromo inh inactive.
S=c1[nH]c2ccccc2n2c(=S)[nH]nc12 was read as BAZ2B block 50µM, JMJD2A Tudor 22µM, G9a inh 1.8µM and HP1b chromo inh inactive.
COc1ccc(NC(=O)C2COc3ccccc3C2)cc1Cl (centres undefined) was read as BAZ2B block inactive, JMJD2A Tudor inactive, G9a inh inactive and HP1b chromo inh inactive.
`COC(=O)c1ccc(NC(=O)c2c(NCc3ccc(OC)c(OC)c3)sc3c2CCCC3)cc1` gave BAZ2B block inactive, JMJD2A Tudor inconclusive, G9a inh inconclusive and HP1b chromo inh inactive.
`Cn1c(N)c(C(=O)CSc2nc(C3CC3)n(-c3ccccc3)n2)c(=O)n(C)c1=O` gave BAZ2B block inactive, L3MBTL1 block inactive, JMJD2A Tudor inactive, G9a inh inactive[12.7 µM] and HP1b chromo inh inactive.
Screening CCOc1ccc(NC(=O)Nc2cccn(Cc3ccccc3)c2=O)cc1 returned BAZ2B block 40µM, L3MBTL1 block inactive, JMJD2A Tudor inconclusive and HP1b chromo inh inactive.
CC(C)N(Cc1ccccc1)C(=O)C1CCCN(c2ncnc3onc(-c4ccc(F)cc4)c23)C1 (centres undefined) was read as BAZ2B block inactive, JMJD2A Tudor inactive, G9a inh inactive and HP1b chromo inh inactive.
`CCOC(=O)c1c(NC(=O)c2ccc(S(=O)(=O)N(C)C3CCCCC3)cc2)sc2c1CCN(C(C)C)C2` gave BAZ2B block inactive, JMJD2A Tudor inactive, G9a inh inactive and HP1b chromo inh inactive.
COC(=O)COc1ccc(S(=O)(=O)N2CCCCC2)cc1[N+](=O)[O-] was read as BAZ2B block inactive, L3MBTL1 block inactive, JMJD2A Tudor inactive, G9a inh inactive and HP1b chromo inh inactive.
For CCCCNC(=O)O[C@@H]1C[C@H]2CCCC(=O)N3CC[C@@H](C1)[C@@H]23 the results were BAZ2B block inactive, L3MBTL1 block inactive, JMJD2A Tudor inactive, G9a inh inactive and HP1b chromo inh inactive.
Screening O=C1CCCC(=O)C1CS(=O)(=O)c1ccccc1 returned BAZ2B block inactive, JMJD2A Tudor inactive, G9a inh 3.2µM and HP1b chromo inh inactive.
Screening CC(C)CCNC(=O)c1ccccc1SCC(=O)NC1CCCCCCC1 returned BAZ2B block inactive, L3MBTL1 block inactive, JMJD2A Tudor inactive, G9a inh inactive[12.7 µM] and HP1b chromo inh inactive.
Screening COc1ccc(N=Cc2[nH]c3ccccc3c2O)cc1 returned BAZ2B block inactive, JMJD2A Tudor inactive, G9a inh 6.3µM and HP1b chromo inh inactive.
For Cc1nnc(NC(=O)c2cccc(S(=O)(=O)N3CCOCC3)c2)s1 the results were BAZ2B block inactive, JMJD2A Tudor inactive, G9a inh inactive[12.7 µM] and HP1b chromo inh inactive.
For Clc1cccc(CN2CCSCC2)c1 the results were BAZ2B block inconclusive, L3MBTL1 block inactive[2.29 µM], JMJD2A Tudor 22µM, G9a inh inactive[0.501 µM] and HP1b chromo inh inconclusive.
`O=C(CN1C(=O)CCSc2ccc(S(=O)(=O)N3CCCC3)cc21)Nc1cccc(F)c1` gave BAZ2B block inactive, JMJD2A Tudor inactive, G9a inh inactive and HP1b chromo inh inactive.
